According to the supplement of paper PMC4466140:

These binders were tested against ScBbc1 (assay: SPOT peptide array binding signal intensity (averaged, normalized) (arbitrary units (background-subtracted, floor 0; scale differs between SH3 domains)); higher = stronger binding of the SH3 domain to the peptide).
How it was run: (§1)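 Binding signal refers to normalized, background-subtracted spot intensity averaged over replicates, expressed in arbitrary units that differ between domains. GST-fused SH3 domains from four yeast species were incubated at 10 μg/ml overnight at 4°C on cellulose membranes of synthetic 15-mer peptides with cysteines replaced by serines. Bound protein was detected with anti-GST antibody, an HRP anti-mouse secondary and luminol, and quantified with Genespotter.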

Row | Binder | SPOT peptide array binding signal intensity
1 | LKPPIGRPPKFPKSP | 7

What follows are binders tested against ScBem1-D1 in the same assay as above.
How it was run: as §1

Row | Binder | SPOT peptide array binding signal intensity
2 | LKPPIGRPPKFPKSP | ≤ 0

These binders were tested against ScBzz1-D1 in the same assay as above.
How it was run: as §1

Row | Binder | SPOT peptide array binding signal intensity
3 | LKPPIGRPPKFPKSP | ≤ 0

These binders were tested against ScBzz1-D2 in the same assay as above.
How it was run: as §1

Row | Binder | SPOT peptide array binding signal intensity
4 | LKPPIGRPPKFPKSP | ≤ 0

Each binder was assayed against ScCyk3 in the same assay as above.
How it was run: as §1

Row | Binder | SPOT peptide array binding signal intensity
5 | LKPPIGRPPKFPKSP | 0.25

Each binder was assayed against ScFus1 in the same assay as above.
How it was run: as §1

Row | Binder | SPOT peptide array binding signal intensity
6 | LKPPIGRPPKFPKSP | ≤ 0

The binders below were run against ScHof1 in the same assay as above.
How it was run: as §1

Row | Binder | SPOT peptide array binding signal intensity
7 | LKPPIGRPPKFPKSP | ≤ 0

Each binder was assayed against ScHse1 in the same assay as above.
How it was run: as §1

Row | Binder | SPOT peptide array binding signal intensity
8 | LKPPIGRPPKFPKSP | 19.8

The binders below were run against ScLsb1 in the same assay as above.
How it was run: as §1

Row | Binder | SPOT peptide array binding signal intensity
9 | LKPPIGRPPKFPKSP | 1.5

What follows are binders tested against ScLsb2 in the same assay as above.
How it was run: as §1

Row | Binder | SPOT peptide array binding signal intensity
10 | LKPPIGRPPKFPKSP | ≤ 0

These binders were tested against ScLsb3 in the same assay as above.
How it was run: as §1

Row | Binder | SPOT peptide array binding signal intensity
11 | LKPPIGRPPKFPKSP | 64.8

The binders below were run against ScLsb4 in the same assay as above.
How it was run: as §1

Row | Binder | SPOT peptide array binding signal intensity
12 | LKPPIGRPPKFPKSP | ≤ 0

Each binder was assayed against ScMyo3 in the same assay as above.
How it was run: as §1

Row | Binder | SPOT peptide array binding signal intensity
13 | LKPPIGRPPKFPKSP | 1390

The binders below were run against ScMyo5 in the same assay as above.
How it was run: as §1

Row | Binder | SPOT peptide array binding signal intensity
14 | LKPPIGRPPKFPKSP | 682

These binders were tested against ScNbp2 in the same assay as above.
How it was run: as §1

Row | Binder | SPOT peptide array binding signal intensity
15 | LKPPIGRPPKFPKSP | ≤ 0

The binders below were run against ScPex13 in the same assay as above.
How it was run: as §1

Row | Binder | SPOT peptide array binding signal intensity
16 | LKPPIGRPPKFPKSP | ≤ 0

What follows are binders tested against ScRvs167 in the same assay as above.
How it was run: as §1

Row | Binder | SPOT peptide array binding signal intensity
17 | LKPPIGRPPKFPKSP | ≤ 0

Each binder was assayed against ScSho1 in the same assay as above.
How it was run: as §1

Row | Binder | SPOT peptide array binding signal intensity
18 | LKPPIGRPPKFPKSP | 4.5

The binders below were run against ScSla1-D1-D2 in the same assay as above.
How it was run: as §1

Row | Binder | SPOT peptide array binding signal intensity
19 | LKPPIGRPPKFPKSP | 88.5

Each binder was assayed against ScSla1-D3 in the same assay as above.
How it was run: as §1

Row | Binder | SPOT peptide array binding signal intensity
20 | LKPPIGRPPKFPKSP | 13.6

These binders were tested against SpAbp1-D1 in the same assay as above.
How it was run: as §1

Row | Binder | SPOT peptide array binding signal intensity
21 | LKPPIGRPPKFPKSP | 455

What follows are binders tested against SpBbc1 in the same assay as above.
How it was run: as §1

Row | Binder | SPOT peptide array binding signal intensity
22 | LKPPIGRPPKFPKSP | 7.25

The binders below were run against SpBzz1-D1 in the same assay as above.
How it was run: as §1

Row | Binder | SPOT peptide array binding signal intensity
23 | LKPPIGRPPKFPKSP | 894

The binders below were run against SpBzz1-D2 in the same assay as above.
How it was run: as §1

Row | Binder | SPOT peptide array binding signal intensity
24 | LKPPIGRPPKFPKSP | ≤ 0

What follows are binders tested against SpCyk3 in the same assay as above.
How it was run: as §1

Row | Binder | SPOT peptide array binding signal intensity
25 | LKPPIGRPPKFPKSP | ≤ 0

These binders were tested against SpHof1 in the same assay as above.
How it was run: as §1

Row | Binder | SPOT peptide array binding signal intensity
26 | LKPPIGRPPKFPKSP | 1.38

What follows are binders tested against SpHof1-2 in the same assay as above.
How it was run: as §1

Row | Binder | SPOT peptide array binding signal intensity
27 | LKPPIGRPPKFPKSP | ≤ 0

These binders were tested against SpHof1-3 in the same assay as above.
How it was run: as §1

Row | Binder | SPOT peptide array binding signal intensity
28 | LKPPIGRPPKFPKSP | 88.2

These binders were tested against SpHse1 in the same assay as above.
How it was run: as §1

Row | Binder | SPOT peptide array binding signal intensity
29 | LKPPIGRPPKFPKSP | 11.5

The binders below were run against SpLsb1 in the same assay as above.
How it was run: as §1

Row | Binder | SPOT peptide array binding signal intensity
30 | LKPPIGRPPKFPKSP | 3.75

Each binder was assayed against SpLsb4 in the same assay as above.
How it was run: as §1

Row | Binder | SPOT peptide array binding signal intensity
31 | LKPPIGRPPKFPKSP | 29.5

What follows are binders tested against SpMyo1 in the same assay as above.
How it was run: as §1

Row | Binder | SPOT peptide array binding signal intensity
32 | LKPPIGRPPKFPKSP | 1430

These binders were tested against SpNbp2 in the same assay as above.
How it was run: as §1

Row | Binder | SPOT peptide array binding signal intensity
33 | LKPPIGRPPKFPKSP | ≤ 0

These binders were tested against SpPex13 in the same assay as above.
How it was run: as §1

Row | Binder | SPOT peptide array binding signal intensity
34 | LKPPIGRPPKFPKSP | ≤ 0

Each binder was assayed against SpRvs167 in the same assay as above.
How it was run: as §1

Row | Binder | SPOT peptide array binding signal intensity
35 | LKPPIGRPPKFPKSP | 1.33

These binders were tested against SpSla1-D1-D2 in the same assay as above.
How it was run: as §1

Row | Binder | SPOT peptide array binding signal intensity
36 | LKPPIGRPPKFPKSP | ≤ 0

These binders were tested against SpSla1-D3 in the same assay as above.
How it was run: as §1

Row | Binder | SPOT peptide array binding signal intensity
37 | LKPPIGRPPKFPKSP | 2.5
